“And” between values parts separate entries of the source, which are not always exact repeats. Equal entries are not always repeated. The panel holds about 83,000 compounds, 20% with a hit somewhere; the sample as a whole holds those more often.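 96-well plates, one dose, 48 hours. Percent growth reported; active if below 10.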 The source made the active and inactive calls.
The compounds below were run on MDA-MB-468 breast (assay: NCI-60 one-dose screen, 48 h (100 = growth as untreated, 0 = no growth, -100 = all killed)). Conditions: 10 µM unless noted.
NC1=NC(c2ccc(Cl)cc2)C2=C(N1)/C(=C/c1ccc(Cl)cc1)CCC2 (stereo unspecified) was tested, and the growth was 62.2% (inactive). CC1=C2[C@@H](CC1)[C@]1(C)O[C@@](c3ccccc3)(C[C@H]1OC(=O)CO)[C@H]2OC(=O)/C=C/c1ccccc1 was tested, and the growth was 91.1% (inactive). With C=C(C)[C@@H]1CC[C@]2(C(=O)NCCNCCNCCN)CC[C@]3(C)[C@H](CC[C@@H]4[C@@]5(C)CC[C@H](O)C(C)(C)[C@@H]5CC[C@]43C)[C@@H]12 the growth was -48.6% [100 µM] (active). With Cc1ccc([N+](=O)[O-])cc1NC(=O)Nc1cccc(F)c1 the growth was 26.9% (inactive). In the case of COc1cc(OC)c(/C=C/C(=O)c2c(N)cc(OC)cc2OC)c(OC)c1, the growth is reported as -17.1% (active). In the case of O=C(O)c1ccccc1Oc1cc(-c2ccco2)nc(OCCN2CCOCC2)n1, the growth is reported as 105% (inactive). With CC1(C)CC(=O)c2cc3c(N)c(C(=O)Nc4ccc(Cl)cc4)sc3nc2C1 the growth was 110% (inactive). For Fc1ccc(-c2nnc(N3CCOCC3)c3ccccc23)cc1, the growth was 98.8% (inactive). For COc1cccc(/C=C2\Oc3cc(OCCCN4CCCC4)ccc3C2=O)c1, the growth was 69.4% (inactive). In the case of C[C@]12CCc3c(ccc4cc(O)ccc34)[C@@H]1CC[C@H]2O, the growth is reported as 81.3% (inactive). In the case of COc1ccc(C(=O)CCC(=O)O)cc1, the growth is reported as 48% (inactive). In the case of NC(=Nc1ccccc1)SCCCCSC(N)=Nc1ccccc1, the growth is reported as 82.6% (inactive). For CC[C@H](Nc1ncnc2nc[nH]c12)c1nc2cccc(NCc3ccc(C(=O)NO)o3)c2c(=O)n1-c1ccccc1, the growth was 84.7% (inactive). With OB(O)c1ccsc1-c1nc2ccc3[nH]ncc3c2c2c1CCCC2 the growth was 8.64% (active). With COc1cc2ncnc(Nc3ccc(F)c(Cl)c3)c2cc1OCC(=O)N1CCN(c2ccc(F)cc2)CC1 the growth was -7.58% (active). CN1CCC(=C(c2ccccc2)c2ccccc2)C(c2ccccc2)C1 (stereo unspecified) was tested, and the growth was 87.6% (inactive). In the case of Cc1ccc2nc(-c3ccc(C(=O)NNC(=S)Nc4ccccc4)cc3)[nH]c2c1, the growth is reported as 98.6% (inactive). With N#CC1c2ccccc2C=CN1C(=O)c1ccccc1 (stereo unspecified) the growth was 108% (inactive) and 96.5% (inactive). Nc1c(C(=O)C[C@@H](N)CO)ccc2c1C(=O)CCO2 was tested, and the growth was -14.1% (active). With CCn1cc(C(=O)N/N=C/c2cccs2)c(=O)c2cc(F)c(N3CCNC(C)C3)c(F)c21 (stereo unspecified) the growth was 55.1% (inactive). With CCN1CCN(Cc2ccc(Cc3ncc(F)c(-c4cc(F)c5nc(C)n(C(C)C)c5c4)n3)nc2)CC1 the growth was 80.6% (inactive). With CC(=O)c1nn(-c2ccc(C)cc2)cc1C(=O)c1cc2c(ccc3ccccc32)oc1=O the growth was 118% (inactive). With CC(C)c1ccc(Nc2n[nH]c(=S)s2)cc1 the growth was 107% (inactive). For O=C1c2ccccc2C(=O)N1c1ccccc1, the growth was 108% (inactive). With Cc1ccc(/C=C/c2nn3c(-c4ccco4)nnc3s2)cc1C the growth was 107% (inactive). In the case of O=C(CCl)N1c2ccccc2Oc2ccc3ccccc3c21, the growth is reported as -72.5% (active).

Source: PubChem BioAssay (NCI)
